# Assay results as given in PubChem BioAssay (NCATS).
# Values joined by “and” are separate entries in the source; they are usually repeats but may differ in a detail not shown here. Equal values may be shown once. Inconclusive results are not listed. Active and inactive are the calls of the source. Calls follow the shape of the dose curve; as a rule, active = well fitted inhibition curve with a large enough effect; inconclusive = small, poorly fitted or top-dose-only effect; inactive = flat fitted curve, though single readings scatter.
# Assay: Drug repurposing screens with cells derived from glioblastoma tumor samples (AID 1345199); also: nearly all actives have a fitted effect of over 40% in size
# Conditions: GBM patient neurospheres viability, ATP luminescence, 48 h; at 21.2 µM (top of the series); tumour line D
# How it was run: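 Primary testing used CD133+ neurospheres from four GBM patients, seven concentrations, 48 h exposure and ATP-based viability; confirmation added three slower-growing patient lines.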
# % is scaled to controls: 0 for no effect and ±100 for the full control effect.
row,SMILES,"activity, negative = cell killing"
1,CCC(=O)O[C@@H]1CC(=O)O[C@H](C)C/C=C/C=C/[C@H](O)[C@H](C)C[C@H](CC=O)[C@H](O[C@@H]2O[C@H](C)[C@@H](O[C@H]3C[C@@](C)(O)[C@@H](OC(=O)CC)[C@H](C)O3)[C@H](N(C)C)[C@H]2O)[C@H]1OC,-1.85% (inactive)
2,CC[N+](C)(C)Cc1ccccc1Br,-1.19% (inactive)
3,CC[C@H]1OC(=O)[C@H](C)[C@@H](O[C@H]2C[C@@](C)(OC)[C@@H](O)[C@H](C)O2)[C@H](C)[C@@H](O[C@@H]2O[C@H](C)C[C@H](N(C)C)[C@H]2O)[C@](C)(O)C[C@@H](C)/C(=N\OCOCCOC)[C@H](C)[C@@H](O)[C@]1(C)O,-24% (inactive)
4,CCOC(=O)O[C@]1(C(=O)COC(=O)CC)CC[C@H]2[C@@H]3CCC4=CC(=O)C=C[C@]4(C)[C@H]3[C@@H](O)C[C@@]21C,-9.53% (inactive)
5,C[C@H](CCC(=O)O)[C@H]1CC[C@H]2[C@@H]3[C@H](O)C[C@@H]4C[C@H](O)CC[C@]4(C)[C@H]3CC[C@]12C,6.12% (inactive)
6,Cc1cc(C(=O)NNCc2ccccc2)no1,-19.1% (inactive)
7,CO[C@@H]1[C@@H](O[C@@H]2O[C@H](C)[C@@H](O[C@H]3C[C@@](C)(O)[C@@H](O)[C@H](C)O3)[C@H](N(C)C)[C@H]2O)[C@@H](CC=O)C[C@@H](C)[C@@H](O[C@@H]2CC[C@H](N(C)C)[C@@H](C)O2)/C=C/C=C/C[C@@H](C)OC(=O)C[C@H]1O,8.89% (inactive)
8,CC(C)NCC1CCc2cc(CO)c([N+](=O)[O-])cc2N1 (centres undefined),-4.44% (inactive)
9,CC(C)(C)C(=O)OCOC(=O)[C@@H]1N2C(=O)[C@@H](N=CN3CCCCCC3)[C@H]2SC1(C)C,17.4% (inactive)
10,NCc1ccccc1CC(=O)N[C@@H]1C(=O)N2C(C(=O)O)=C(CSc3nnnn3CC(=O)O)CS[C@H]12,-30% (inactive)

# Same assay, conditions: GBM patient neurospheres viability, ATP luminescence, 48 h; at 21.3 µM (top of the series); tumour line A
row,SMILES,"activity, negative = cell killing"
1,CCC(=O)O[C@@H]1CC(=O)O[C@H](C)C/C=C/C=C/[C@H](O)[C@H](C)C[C@H](CC=O)[C@H](O[C@@H]2O[C@H](C)[C@@H](O[C@H]3C[C@@](C)(O)[C@@H](OC(=O)CC)[C@H](C)O3)[C@H](N(C)C)[C@H]2O)[C@H]1OC,-24.3% (inactive)
2,CC[N+](C)(C)Cc1ccccc1Br,-11% (inactive)
3,CC[C@H]1OC(=O)[C@H](C)[C@@H](O[C@H]2C[C@@](C)(OC)[C@@H](O)[C@H](C)O2)[C@H](C)[C@@H](O[C@@H]2O[C@H](C)C[C@H](N(C)C)[C@H]2O)[C@](C)(O)C[C@@H](C)/C(=N\OCOCCOC)[C@H](C)[C@@H](O)[C@]1(C)O,-24.2% (inactive)
4,CCOC(=O)O[C@]1(C(=O)COC(=O)CC)CC[C@H]2[C@@H]3CCC4=CC(=O)C=C[C@]4(C)[C@H]3[C@@H](O)C[C@@]21C,-19.6% (inactive)
5,C[C@H](CCC(=O)O)[C@H]1CC[C@H]2[C@@H]3[C@H](O)C[C@@H]4C[C@H](O)CC[C@]4(C)[C@H]3CC[C@]12C,-15.4% (inactive)
6,Cc1cc(C(=O)NNCc2ccccc2)no1,-21.8% (inactive)
7,CC(C)(C)C(=O)OCOC(=O)[C@@H]1N2C(=O)[C@@H](N=CN3CCCCCC3)[C@H]2SC1(C)C,-13.2% (inactive)
8,NCc1ccccc1CC(=O)N[C@@H]1C(=O)N2C(C(=O)O)=C(CSc3nnnn3CC(=O)O)CS[C@H]12,-23.4% (inactive)

# Same assay, conditions: GBM patient neurospheres viability, ATP luminescence, 48 h; at 45.9 µM (top of the series); tumour line B
row,SMILES,"activity, negative = cell killing"
1,CC1=C(/C=C/C(C)=C/C=C/C(C)=C/CO)C(C)(C)CCC1,-16.9% (inactive)
2,O=S(=O)(O)O,3.03% (inactive)
3,C=CCSSSCC=C,-7.75% (inactive)
4,CCCCC(=O)O[C@]1(C(=O)CO)[C@H](C)C[C@H]2[C@@H]3CCC4=CC(=O)C=C[C@]4(C)[C@@]3(F)[C@@H](O)C[C@@]21C,-7.12% (inactive)
5,CCCCC(=O)N(Cc1ccc(-c2ccccc2-c2nn[nH]n2)cc1)[C@@H](C(=O)O)C(C)C,2.85% (inactive)
6,COc1ccc(C[C@@H](C)NC[C@H](O)c2ccc(O)c(NC=O)c2)cc1,-17.2% (inactive)
7,C/C1=C2N=C(/C=C3N=C(/C(C)=C4\[N-][C@@](C)([C@@H]5N=C1[C@](C)(CCC(=O)NCC(C)OP(=O)(O)O[C@H]1[C@@H](O)[C@@H](n6cnc7cc(C)c(C)cc76)O[C@@H]1CO)[C@H]5CC(N)=O)[C@@](C)(CC(N)=O)[C@@H]4CCC(N)=O)[C@@](C)(CC(N)=O)[C@@H]\3CCC(N)=O)C(C)(C)[C@@H]/2CCC(N)=O.CC(=O)O.[Co] (some centres undefined),-15.2% (inactive)
8,CC1=C(/C=C/C(C)=C/C=C/C(C)=C/C=C/C=C(C)/C=C/C=C(C)/C=C/C2=C(C)C(=O)CCC2(C)C)C(C)(C)CCC1=O,-0.298% (inactive)
9,CC(NNC(=O)c1ccccc1)c1ccccc1 (centres undefined),-15.6% (inactive)
10,CC1(C)O[C@@H]2C[C@H]3[C@@H]4CCC5=CC(=O)C=C[C@]5(C)[C@H]4[C@@H](O)C[C@]3(C)[C@]2(C(=O)CO)O1,-5.55% (inactive)
11,Cc1ccccc1OCC(O)CNCCOc1ccc(C(N)=O)cc1 (centres undefined),6.35% (inactive)
12,C[C@]12CCC(=O)C=C1CC[C@@H]1[C@@H]2[C@@H](O)C[C@@]2(C)[C@H]1CC[C@]2(O)C(=O)COP(=O)(O)O,-5.72% (inactive)
13,COc1ccc(CCNC[C@H](O)c2ccc(O)cc2)cc1OC,-3.8% (inactive)
14,CC(=O)Oc1cc(C)c(OC(C)=O)c2ccccc12,-16.5% (inactive)
15,Cc1c(C)c2c(c(C)c1O)CC[C@@](C)(CCC[C@H](C)CCC[C@H](C)CCCC(C)C)O2,-3.57% (inactive) and 0.952% (inactive)
16,O=C(COc1ccc(Cl)cc1)OCCNC12CC3CC(CC(C3)C1)C2,-5.61% (inactive)
17,CC(=O)N[C@@H](CC(=O)N[C@@H](CCC(=O)O)C(=O)O)C(=O)O,-3.93% (inactive)
18,Cc1cn([C@H]2C[C@H](O)[C@@H](CO)O2)c(=O)[nH]c1=O,-14.8% (inactive)
19,CO[C@H]1C=CO[C@@]2(C)Oc3c(C)c(O)c4c(O)c(c5c(c4c3C2=O)=NC2(CCN(CC(C)C)CC2)N=5)NC(=O)/C(C)=C\C=C/[C@H](C)[C@H](O)[C@@H](C)[C@@H](O)[C@@H](C)[C@H](OC(C)=O)[C@@H]1C,-14.2% (inactive)
20,CCCCCCCCCCCCCCCC(=O)OCC(COC(=O)CCCCCCCCCCCCCCC)OC(=O)CCCCCCCCCCCCCCC,-15.6% (inactive)
21,CC1=C(/C=C/C(C)=C/C=C/C(C)=C/C=C/C=C(C)/C=C/C=C(C)/C=C/C2=C(C)CCCC2(C)C)C(C)(C)CCC1,-10.1% (inactive)
